Structures can show the parent of a compound that is named as a salt. ± gives the standard deviation of the averaged measurements. In all, about 1,700 compounds were measured (“cell number in HSV-1-infected wells relative to infected DMSO wells (H2B-RFP signal)”: median about 100, highest 2% from about 140 on). The sample holds the highest values, similar compounds and a random draw of the others, so the mix is not that of the screen.
system: A549 infected with HSV-1; assay: cell number in HSV-1-infected wells relative to infected DMSO wells (H2B-RFP signal); higher = more surviving cells (uninfected or antiviral-protected wells give about 200%; low = toxicity); conditions: 10 µM; 48 h; MOI: 0.1
Method: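 Selleck FDA-approved library (L1300) screened in duplicate at 10 µM on A549 H2B-mRuby cells in 384-well plates, infected with HSV-1 strain 17 YFP-ICP4 at MOI 0.1 one hour before drug addition. Imaged after 2 days at 37°C. Cell growth (H2B-RFP) and infection (ICP4-YFP) are expressed as % of DMSO-treated wells. Hits: growth >90% and infection <20% of DMSO.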

Structure (SMILES) | cell number in HSV-1-infected wells [%]
O=NN(CCCl)C(=O)NC1CCCCC1 [Lomustine] | 84.7 ± 27
CO/N=C(\C(=O)N[C@@H]1C(=O)N2C(C(=O)OCOC(=O)C(C)(C)C)=C(/C=C\c3scnc3C)CS[C@H]12)c1csc(N)n1 [Cefditoren Pivoxil] | 110 ± 2.6
CO/N=C(\C(=O)N[C@@H]1C(=O)N2C(C(=O)O)=C(COC(C)=O)CS[C@H]12)c1csc(N)n1 [Cefotaxime sodium] | 103 ± 12
CC/C=C(\C(=O)N[C@@H]1C(=O)N2C(C(=O)OCOC(=O)C(C)(C)C)=C(COC(N)=O)CS[C@H]12)c1csc(N)n1 [Cefcapene Pivoxil Hydrochloride] | 149.2 ± 0.042
CCC(=O)NS(=O)(=O)c1ccc(-c2c(-c3ccccc3)noc2C)cc1 [Parecoxib] | 115 ± 8.7
CCC(=O)NS(=O)(=O)c1ccc(-c2c(-c3ccccc3)noc2C)cc1 [Parecoxib Sodium] | 89.9 ± 1
CC(=O)NO [Acetohydroxamic acid] | 127 ± 15
Cc1nc(-c2ccc(OCC(C)C)c(C#N)c2)sc1C(=O)O [Febuxostat] | 95.2 ± 11
O=C1[C@@H]2[C@H]3CC[C@H](C3)[C@@H]2C(=O)N1C[C@@H]1CCCC[C@H]1CN1CCN(c2nsc3ccccc23)CC1 [lurasidone] | 75.7 ± 27
CN1CCOC(c2ccccc2)c2ccccc2C1 (stereo not given) [Nefopam HCl] | 120 ± 8.1
CC1(C)C[C@@H]1C(=O)N/C(=C\CCCCSC[C@H](N)C(=O)O)C(=O)O [Cilastatin] | 99 ± 21
CN(C)C(=O)COC(=O)Cc1ccc(OC(=O)c2ccc(NC(=N)N)cc2)cc1 [Camostat Mesilate] | 124 ± 36
Cc1c(NC(=O)c2cccnc2)c(=O)n(-c2ccccc2)n1C [Nifenazone] | 145 ± 5.2
Cc1c(C(C)C)c(=O)n(-c2ccccc2)n1C [Propyphenazone (4-Isopropylantipyrine)] | 78.4 ± 2.3
O=C(O)c1cccnc1 [Nicotinic Acid] | 93.2 ± 4
CCCC(CCC)C(N)=O [Valpromide] | 91.6 ± 13
CC(=O)Oc1ccc(C(=C2CCCCC2)c2ccc(OC(C)=O)cc2)cc1 [Cyclofenil] | 122 ± 7.6
CNC(=O)c1cnn(-c2nc(N)c3ncn([C@@H]4O[C@H](CO)[C@@H](O)[C@H]4O)c3n2)c1 [Regadenoson] | 128 ± 16
Nc1ccc(/N=N/c2ccccc2)c(N)n1 [Phenazopyridine HCl] | 121 ± 23
COC(=O)C1=C(C)NC(C)=C(C(=O)OCC(C)C)C1c1ccccc1[N+](=O)[O-] (stereo not given) [Nisoldipine] | 92.2 ± 1.4
CC(=O)NC1CCSC1=O (stereo not given) [Citiolone] | 144 ± 26
O=C(O)CSCC(=O)NC1CCSC1=O (stereo not given) [Erdosteine] | 121 ± 9.9
OC[C@H]1O[C@@H](c2ccc(Cl)c(Cc3ccc(O[C@H]4CCOC4)cc3)c2)[C@H](O)[C@@H](O)[C@@H]1O | 110 ± 9

Structure (SMILES) | cell number in HSV-1-infected wells [%]
CN[C@H]1C(=O)N[C@@H]2Cc3ccc(cc3)Oc3cc4cc(c3O[C@@H]3O[C@H](C(=O)O)[C@@H](O)[C@H](O)[C@H]3NC(=O)CCCCCCCCC(C)C)Oc3ccc(cc3Cl)[C@@H](O)[C@@H]3NC(=O)[C@H](NC(=O)[C@@H]4NC(=O)[C@@H](NC2=O)c2cc(cc(O)c2Cl)Oc2cc1ccc2O)c1ccc(O)c(c1)-c1c(O[C@H]2O[C@H](CO)[C@@H](O)[C@H](O)[C@@H]2O)cc(O)cc1[C@@H](C(=O)NCCCN(C)C)NC3=O [Dalbavancin] | 125 ± 2.5
CSCCNc1nc(SCCC(F)(F)F)nc2c1ncn2[C@@H]1O[C@H](COP(=O)(O)OP(=O)(O)C(Cl)(Cl)P(=O)(O)O)[C@@H](O)[C@H]1O [Cangrelor Tetrasodium] | 99.5 ± 2.3
CN(C)CCCN1c2ccccc2CCc2ccccc21 [Imipramine HCl] | 134 ± 28
CNCCCN1c2ccccc2CCc2ccccc21 [Desipramine Hydrochloride] | 163 ± 20
CN(C)CCCN1c2ccccc2CCc2ccc(Cl)cc21 [Clomipramine HCl] | 93 ± 22
O=C(c1ccc(F)cc1)C1CCN(CCn2c(=O)[nH]c3ccccc3c2=O)CC1 [Ketanserin] | 124.4 ± 0.22
COc1cc(NC(C)CCCN)c2ncccc2c1 (stereo not given) [Primaquine Diphosphate] | 118 ± 8
Cc1cccc(C)c1OCC(=O)N[C@@H](Cc1ccccc1)[C@@H](O)C[C@H](Cc1ccccc1)NC(=O)[C@H](C(C)C)N1CCCNC1=O [Lopinavir] | 85.9 ± 22
NCCNc1ccc(NCCN)c2c1C(=O)c1ccncc1C2=O [Pixantrone Maleate] | 36.1 ± 10
O=C1Nc2ccc(Cl)cc2[C@@](C#CC2CC2)(C(F)(F)F)O1 [Efavirenz] | 10.6 ± 3.5
CCOC(CN1CCN(CC(C)C(=O)c2ccccc2)CC1)c1ccccc1 (stereo not given) [Eprazinone 2HCl] | 108.9 ± 1
CC1=C(/C=C/C(C)=C/C=C/C(C)=C\C(=O)O)C(C)(C)CCC1 [Isotretinoin] | 98.64 ± 0.63
COc1ccc(NC(=O)c2ccc(C(=N)N(C)C)cc2)c(C(=O)Nc2ccc(Cl)cn2)c1 [Betrixaban] | 150 ± 40
COc1ccc2c(c1)c(CC(=O)O)c(C)n2C(=O)c1ccc(Cl)cc1 [Indometacin Sodium] | 69.9 ± 22
COc1ccc(NC(=O)c2ccc(C(=N)N(C)C)cc2)c(C(=O)Nc2ccc(Cl)cn2)c1 [Betrixaban maleate] | 130 ± 48
COc1ccc2c(c1)c(CC(=O)O)c(C)n2C(=O)c1ccc(Cl)cc1 [Indomethacin] | 119 ± 12
CCCOC(C(=O)OC1CCN(C)CC1)(c1ccccc1)c1ccccc1 [Propiverine hydrochloride] | 102 ± 5
COC(=O)c1ccc2c(C(=Nc3ccc(N(C)C(=O)CN4CCN(C)CC4)cc3)c3ccccc3)c(O)[nH]c2c1 [Nintedanib Ethanesulfonate Salt] | 91.8 ± 4.1
CC(C)OC(=O)CCC/C=C\C[C@@H]1[C@@H](/C=C/C(F)(F)COc2ccccc2)[C@H](O)C[C@@H]1O [Tafluprost] | 83.4 ± 27
CC#CCn1c(N2CCC[C@@H](N)C2)nc2c1c(=O)n(Cc1nc(C)c3ccccc3n1)c(=O)n2C [Linagliptin] | 95.4 ± 6.9
NC(=O)c1ccc(I)c([N+](=O)[O-])c1 [Iniparib (BSI-201)] | 66.8 ± 6.8
NC(=O)c1cc(N2CC2)c([N+](=O)[O-])cc1[N+](=O)[O-] | 74.6 ± 11
Cc1c(C(N)=O)cc([N+](=O)[O-])cc1[N+](=O)[O-] [Dinitolmide] | 145 ± 18

Structure (SMILES) | cell number in HSV-1-infected wells [%]
C#Cc1cccc(Nc2ncnc3cc4c(cc23)OCCOCCOCCO4)c1 [Icotinib] | 113 ± 1.4
CCCCCCCCN=c1ccn(CCCCCCCCCCn2ccc(=NCCCCCCCC)cc2)cc1 [Octenidine Dihydrochloride] | 14.6 ± 4.9
CC(=O)OCC(CCn1cnc2cnc(N)nc21)COC(C)=O [Famciclovir] | 104 ± 3.7
Nc1nc(O)c2ncn(CCC(CO)CO)c2n1 [Penciclovir] | 205 ± 4.4
OC[C@H]1O[C@@H](O[C@@H]2[C@@H](CO)OC(O)(CO)[C@H]2O)[C@H](O)[C@@H](O)[C@H]1O (mixture of isomers) [Lactulose] | 115 ± 1.3
C(=C\c1ccccc1)/CN1CCN(C(c2ccccc2)c2ccccc2)CC1 [Cinnarizine] | 117 ± 4.5
CN1CCC(OC(c2ccccc2)c2ccccc2)CC1 [Diphenylpyraline HCl] | 98.9 ± 17
CN1CCN(C(c2ccccc2)c2ccccc2)CC1 [Cyclizine 2HCl] | 153 ± 28
C[N+](C)(C)CCO.O=C([O-])C(O)C(O)C(=O)O (stereo not given) [Choline bitartrate] | 124 ± 12
COc1cc(C2Oc3cc([C@H]4Oc5cc(O)cc(O)c5C(=O)[C@@H]4O)ccc3OC2CO)ccc1O (stereo not given in full) [Silibinin] | 95.4 ± 7
C=C[C@@H]1C[C@]1(NC(=O)[C@@H]1C[C@@H](Oc2ncc(OC)c3ccc(Cl)cc23)CN1C(=O)[C@@H](NC(=O)OC(C)(C)C)C(C)(C)C)C(=O)NS(=O)(=O)C1CC1 [Asunaprevir] | 94.5 ± 22
CCCCc1nc(C)c(CC(=S)N(C)C)c(=O)n1Cc1ccc(-c2ccccc2-c2nnn[nH]2)cc1 [Fimasartan] | 88.2 ± 16
Cc1cn(-c2cc(NC(=O)c3ccc(C)c(Nc4nccc(-c5cnccn5)n4)c3)cc(C(F)(F)F)c2)cn1 [Radotinib] | 64.4 ± 25
N[C@@H](Cc1c[nH]c2ccc(O)cc12)C(=O)O [5-hydroxytryptophan (5-HTP)] | 121 ± 13
CC1(C)CCC(C)(C)c2cc(NC(=O)c3ccc(C(=O)O)cc3)ccc21 [Tamibarotene] | 143 ± 7.9
C=C(c1ccc(C(=O)O)cc1)c1cc2c(cc1C)C(C)(C)CCC2(C)C [Bexarotene] | 85.7 ± 8.3
O=C(O)c1ccc(NC(=O)[C@H](Cc2ccc(O)cc2)NC(=O)c2ccccc2)cc1 [Bentiromide] | 101 ± 29
CCN(CC)C(=O)N1CCN(C)CC1 [Diethylcarbamazine citrate] | 89.5 ± 22
NC(=NCCCCCCN=C(N)N=C(N)Nc1ccc(Cl)cc1)N=C(N)Nc1ccc(Cl)cc1 [Chlorhexidine?2HCl] | 9.11 ± 0.6
Nc1ncn([C@H]2C[C@H](O)[C@@H](CO)O2)c(=O)n1 [Decitabine] | 166 ± 12
Nc1nc(Cl)nc2c1ncn2[C@H]1C[C@H](O)[C@@H](CO)O1 [Cladribine] | 42.1 ± 4.5
Cc1cn([C@@H]2C[C@@H](O)[C@H](CO)O2)c(=O)[nH]c1=O [Telbivudine] | 102 ± 8.7
O=c1[nH]c(=O)n([C@H]2C[C@H](O)[C@@H](CO)O2)cc1I [Idoxuridine] | 175.6 ± 1.1

Structure (SMILES) | cell number in HSV-1-infected wells [%]
Nc1ncn([C@@H]2O[C@H](CO)[C@@H](O)[C@H]2O)c(=O)n1 [Azacitidine] | 98.3 ± 4.2
O=c1[nH]c(=O)n([C@H]2C[C@H](O)[C@@H](CO)O2)cc1F [Floxuridine] | 53.3 ± 3.6
CC[C@H](C)C(=O)O[C@H]1C[C@H](O)C=C2C=C[C@H](C)[C@H](CC[C@@H](O)C[C@@H](O)CC(=O)O)[C@H]21 [Pravastatin sodium] | 95.3 ± 16
NC(=O)c1cn(Cc2c(F)cccc2F)nn1 [Rufinamide] | 120 ± 12
C[C@H]1CNCCCN1S(=O)(=O)c1cccc2cncc(F)c12 [Ripasudil (K-115) hydrochloride dihydrate] | 114 ± 7
N#Cc1cc(-c2n[nH]c(-c3ccncc3)n2)ccn1 [Topiroxostat] | 111 ± 12
Cc1ncc([N+](=O)[O-])n1CC(C)O (stereo not given) [Secnidazole] | 99.4 ± 14
NS(=O)(=O)c1cc2c(cc1Cl)N=CNS2(=O)=O [Chlorothiazide] | 114 ± 25
C1N2CN3CN1CN(C2)C3 [Methenamine] | 124 ± 25
COc1ccc2cc(CCC(C)=O)ccc2c1 [Nabumetone] | 97.7 ± 6.2
CN1CCN(CCCN2c3ccccc3Sc3ccc(Cl)cc32)CC1 [Prochlorperazine Dimaleate] | 163 ± 4.8
CN1CCN(CCCN2c3ccccc3Sc3ccc(Cl)cc32)CC1 [Prochlorperazine dimaleate salt] | 124 ± 49
CN1CCN(CCCN2c3ccccc3Sc3ccc(C(F)(F)F)cc32)CC1 [Trifluoperazine 2HCl] | 57.5 ± 10
OCCN1CCN(CCCN2c3ccccc3Sc3ccc(Cl)cc32)CC1 [Perphenazine] | 86.76 ± 0.7
CC(C)C(=O)OCC(=O)[C@@]12O[C@H](C3CCCCC3)O[C@@H]1C[C@H]1[C@@H]3CCC4=CC(=O)C=C[C@]4(C)[C@H]3[C@@H](O)C[C@@]12C [Ciclesonide] | 120 ± 13
Cc1onc(-c2c(Cl)cccc2Cl)c1C(=O)N[C@@H]1C(=O)N2[C@@H]1SC(C)(C)[C@@H]2C(=O)O [Dicloxacillin Sodium] | 146 ± 32
Cc1onc(-c2c(F)cccc2Cl)c1C(=O)N[C@@H]1C(=O)N2[C@@H]1SC(C)(C)[C@@H]2C(=O)O [Flucloxacillin sodium] | 111 ± 11
Cc1onc(-c2ccccc2Cl)c1C(=O)N[C@@H]1C(=O)N2[C@@H]1SC(C)(C)[C@@H]2C(=O)O [Cloxacillin Sodium] | 114 ± 15
C[C@]12CC[C@@H]3c4ccc(O)cc4C[C@@H](CCCCCCCCC[S+]([O-])CCCC(F)(F)C(F)(F)F)[C@H]3[C@@H]1CC[C@@H]2O (stereo not given in full) [Fulvestrant] | 74.6 ± 24
C[C@@H](O)[C@H]1C(=O)N2C(C(=O)O)=C(S[C@@H]3CN[C@H](CNS(N)(=O)=O)C3)[C@H](C)[C@H]12 [Doripenem] | 124 ± 13
C[C@@H](O)[C@H]1C(=O)N2C(C(=O)O)=C(S[C@@H]3CN[C@H](CNS(N)(=O)=O)C3)[C@H](C)[C@H]12 [Doripenem Hydrate] | 98.3 ± 14

— the supplement of paper PMC11537057
